Bioassay records (PubChem)
An excerpt weighted towards active compounds, which were near 3% of everything screened.
LMP1 NFkB inh – EBV LMP1-driven NF-kappaB luciferase reporter inhibitors, primary screen, cell-based, luminescence, single point; LMP1-induced NF-kappaB luciferase reporter cells; inhibition, % at 12.5 µM; 0.69% of 350,000 active; AID 504558, 2011; in the data active means inhibition above about 41%;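 further: 0% = neutral control wells and 100% = reference inhibitor control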
HIF-2a block – HIF-2a reporter inhibitors, primary screen, luminescence, 786-0 RCC cells | 786-0 RCC cells HIF-2a reporter, luciferase luminescence, overnight | inhibition, % at 18.8 µM | 0.72% of 360,000 active;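 active means inhibition of the luminescence signal of 40% or more relative to plate controls, in a single-dose primary screen at 18.75 µM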
KKLEB tox – cytotoxicity in KKLEB CF airway cells, primary screen, cytotoxicity control for CF NF-kB inhibitor project, cell-based, uHTS, fluorescence assay plates. KKLEB CF airway cells viability, ATPlite luminescence, overnight; active compounds read low; cells stimulated with P. aeruginosa culture filtrate. activity change (cytotoxicity), % at 5 µM. 0.36% of 360,000 active. AID 602141, 2011;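 active means corrected activity change at or below -50% at 5 µM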
CF NFkB block – inhibitors of PAF-induced NF-kB signaling, primary screen, cell-based, GFP fluorescence, uHTS; KKLEB NF-kB-GFP reporter, GFP fluorescence overnight; inhibition, % at 5 µM; 0.86% of 360,000 active; AID 588850, 2011;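 active means at least 50% inhibition at 5 µM, scaled per plate between neutral and stimulator controls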;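 further: PAF is a Pseudomonas aeruginosa culture filtrate used as stimulus; plate controls were PAF-stimulated DMSO wells for no effect and unstimulated DMSO wells for full effect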
Peg3 prom inh-1 – Peg3 promoter-driven luciferase inhibitors, primary screen, cell-based, HeLa, luciferase luminescence | HeLa PEG-Prom luciferase reporter, overnight | inhibition, % at 20 µM | 1.7% of 360,000 active | AID 588405, 2011;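 active means inhibition of at least 50% at 20 µM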
MITF TRPM1 inh – inhibitors of MITF-dependent TRPM1 promoter reporter, primary screen, cell-based, SK-MEL-5, single point, luciferase; SK-MEL-5 TRPM1 promoter luciferase, 24 h; 0.83% of 330,000 active; inhibition, % at 12.5 µM; AID 488899, 2010;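 active means mean inhibition across replicates of 60% or more, whatever share of single replicates reaches that level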
Peg3 prom inh-2 – Peg3 promoter reporter inhibitors, retest, confirmation, cell-based, HeLa, luciferase reporter, single concentration; HeLa PEG-Prom luciferase reporter, luminescence, overnight; inhibition, % at 20 µM; shares compounds with Peg3 prom inh-1; AID 602417, 2012; 84% of 1,300 active;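 active means at 20 µM dose, 40% or more inhibition averaged across four replicates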
Numbers without * were called inactive; . = not tested or not shown.

SMILES	LMP1 NFkB inh	HIF-2a block	KKLEB tox	CF NFkB block	Peg3 prom inh-1	MITF TRPM1 inh	Peg3 prom inh-2
C=CCn1c(SCC(=O)N2CCC(C)CC2)nc2c([nH]c3ccccc32)c1=O	-22.6	2.9	7.2	-23.0	17.6	.	.
COc1ccc(NS(=O)(=O)c2ccc3ccccc3c2)c2ncccc12	24.5	23.9	5.4	51.1*	51.0*	33.3	51.6*
N#Cc1cccnc1N1CCN(C(c2ccnc3ccccc23)c2nnnn2-c2ccc3c(c2)OCCO3)CC1 (configuration not stated)	.	-5.9	.	.	.	.	.
Cc1cc(C)c2sc(N(CCCN(C)C)C(=O)c3ccc(S(=O)(=O)N4CCCc5ccccc54)cc3)nc2c1	2.9	-22.1	-26.6	26.5	102.3*	82.8*	98.7*
Cc1nc2c(OCc3ccc(OC(F)F)cc3)cccn2c1N(C)C(=O)CCC1CCCC1	.	-0.5	-6.9	0.4	65.1*	.	54.2*
COCC(=O)N1CCC(Oc2ccc(C(=O)NCCc3ncccc3C)cc2)CC1	5.9	-6.1	31.1	-0.1	22.4	-4.7	.
Oc1ccc(C=NNC(=S)Nc2cccnc2)nc1	-0.3	-45.0	16.4	5.1	10.2	19.7	.
Cc1ccc(NC(=S)NNc2ncc(C(F)(F)F)cc2Cl)c(C)c1	6.5	27.2	-0.9	17.1	23.4	-9.9	.
COCCCNc1c2c3c(cccc3[nH]c1=O)C(=O)c1ccccc1-2	10.6	-68.4	-1.6	-124.5	22.1	7.6	.
COc1cccc(/C=N/NC(=O)c2c(-c3ccccc3)noc2C)c1O	-3.0	-6.7	-11.4	6.8	55.2*	47.2	56.2*
CC1CCN(c2ccc(-c3cccs3)nn2)CC1	57.2*	78.0*	-80.9*	-21.7	82.5*	79.3*	77.5*
O=C(Cn1ncc(N2CCCC2)c(Cl)c1=O)c1ccc(Cl)cc1	19.6	-162.8	8.6	6.2	-235.9	-23.6	.
CCCCCCCCCC[N+](C)(C)CC/C=C1/c2ccccc2Sc2ccc(Cl)cc21	7.6	49.1*	-21.2	23.2	107.5*	7.9	99.5*
COc1cccc(N(C(=O)CS(=O)CC(=O)Nc2ccc(F)cc2)C(C(=O)NC2CCCCC2)c2cccs2)c1 (configuration not stated)	-2.2	12.0	-10.5	-1.4	59.8*	16.5	19.9
CCC(CC)C(=O)N(C)c1c(C)nc2c(OCC(=O)C(C)(C)C)cccn12	.	5.3	-11.0	3.6	4.9	.	.
COc1cc(NC(=O)c2cccs2)c(C(=O)OCC(=O)c2cc(C)n(-c3ccccc3)c2C)cc1OC	58.8*	23.2	-11.0	15.0	58.6*	64.0*	83.2*
FC(F)Sc1ccc(NC(=S)NC2CCCCC2)cc1	-32.2	-247.6	0.7	6.7	-158.0	-65.9	.
O=C(CCn1cnc(-c2ccccc2)c1-c1ccccc1)N/N=C/c1ccccc1O	32.2	22.0	-1.2	17.4	55.6*	27.2	69.7*
CC1(C)C(=O)C=CC(=O)C(C)(C)C(=O)C=CC(=O)C(C)(C)C2=CC=C(O2)C(C)(C)C(=O)C=CC1=O	-11.6	1.6	-8.6	46.4	106.1*	91.7*	99.8*
CC1CC(C)C(=O)C(C(CC2CC(=O)NC(=O)C2)OC(=O)CC(=O)c2ccccc2)C1 (configuration not stated)	52.2*	27.4	-14.2	65.7*	81.1*	55.2	82.8*
COc1cccc2c(SCC(=O)N/N=C/c3ccc(O)c(O)c3)cc(C)nc12	-1.7	0.1	-11.1	15.5	22.2	-6.9	.
O=C(CCl)N1c2ccccc2Sc2ccc3ccccc3c21	31.7	31.7	-21.9	25.9	106.9*	.	100.1*
CC1(Cc2cc(Cl)ccc2C(F)(F)F)C(=O)Nc2ccc(OC(F)(F)F)cc21 (configuration not stated)	.	10.0	-1.0	-13.0	52.0*	.	12.7
NC(=O)C1(C(=O)O)OC1(c1ccc(Cl)cc1)c1ccccc1Cl (configuration not stated)	-6.5	3.0	7.1	-0.6	-11.3	-0.7	.
COc1ccc(CN2CCN(C(=O)c3cc(-c4cccnc4)nc4ccc(Cl)cc34)CC2)c(OC)c1OC	-1.8	11.5	-22.3	1.5	93.8*	-3.9	55.8*
SMILES	LMP1 NFkB inh	HIF-2a block	KKLEB tox	CF NFkB block	Peg3 prom inh-1	MITF TRPM1 inh	Peg3 prom inh-2
CC(=O)n1cc([C@H]2C=C(C(=O)NCc3ccccc3)O[C@@H](OCc3ccc(CO)cc3)C2)c2ccccc21	2.9	34.1	-0.9	13.3	54.5*	3.2	47.3*
COc1ccc(C2=CC(=O)N(Nc3ccccc3)C2=O)cc1	.	33.6	2.5	28.6	39.7	.	.
CCCCCNC(=O)C(C1CC1)n1c(=O)c(-c2ccccc2)nc2ccccc21 (configuration not stated)	.	14.7	.	.	.	.	.
Cc1cc(O)cc2c1C1CCC3(C)C(O)CCC3C1C=C2 (configuration not stated)	-12.4	-117.9	3.0	3.7	-72.7	2.0	.
O=C(/C=C/c1cccnc1)c1ccc([N+](=O)[O-])cc1	-0.1	-10.8	-14.5	-4.5	47.8	12.4	.
CCCCCCSc1cc(-c2nc3ccc(C)cn3c2NCCCC)ccc1OC	5.5	-36.2	-10.0	37.6	79.5*	0.4	93.2*
O=C(O)C1C2CCCCC2=C2CCCCC2C1C(=O)Nc1nccs1 (configuration not stated)	1.0	21.9	-5.8	-10.8	7.0	2.2	.
CCCN1CCc2c(sc(NC(=O)c3ccc(S(=O)(=O)N4CCN(C(=O)OCC)CC4)cc3)c2C(N)=O)C1	-9.7	22.1	-12.0	-10.8	65.1*	51.1	57.9*
CC(C)N1CCc2c(sc(NC(=O)c3cc4cc([N+](=O)[O-])ccc4s3)c2C(N)=O)C1	2.2	4.6	-1.6	-38.6	96.8*	.	97.9*
Cc1cc(C)c(S(=O)(=O)Nc2ccc3c(c2)CCC3)c(C)c1	1.8	17.2	-0.6	24.6	51.1*	3.5	40.7*
CC(=O)Oc1ccc(Cn2c(C)c(C(=O)NCc3ccccc3C(F)(F)F)sc2=O)cc1	.	1.9	1.5	3.7	-9.4	.	.
CCC(=O)NC(c1ccc(OC)c(OC)c1)c1cc(Cl)c2cccnc2c1O (configuration not stated)	-7.5	16.1	-28.9	35.9	55.3*	39.6	62.8*
